NOD2 RIPK2 PPI: blocks binding of human NOD2 to RIPK2; CHO BLA complementation NOD2-RIPK2, CCF4 ratio; hit rate 0.38% among 360,000; O43353; inhibition, % at 4.98 µM; in the data active = inhibition above about 21%
TLR9-MyD88 inh: TLR9-MyD88 interaction inhibition. Q9NR96+Q99836. hit rate 0.21% among 340,000. inhibition, % at 4.98 µM. CHO BLA complementation TLR9-MyD88, CCF4 FRET ratio. AID 504734;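 active = inhibition above the mean over all tested compounds plus 3 SD, cut at about 21% in these data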
B2AR ag: human beta-2 adrenergic receptor agonism by FAP; P07550; Am2.2-beta2AR cells, FAP receptor internalization, flow cytometry; response, % (concentration not given with the values); hit rate 0.43% among 340,000; AID 504454;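 active = response above a set limit, near 3 SD of response in nonfluorescent compounds, cut at about 42% in these data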
TLR4-MyD88 BLA: inhibitors of human TLR4-MyD88 binding. O00206+Q99836. HeLa CL3-4 TLR4/MyD88 BLA complementation, FRET ratio. inhibition, % at 8.4 µM. hit rate 0.18% among 200,000; in the data active = inhibition above about 25%
ABHD5-PLIN5 inh: inhibitors of human ABHD5-perilipin-5 interaction; AID 602281; hit rate 0.78% among 360,000; Split G. princeps luciferase complementation, luminescence, 4 h; inhibition, % at 4 µM;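 active = inhibition above the mean inhibition across every tested compound plus 3 SD, cut at about 22% in these data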
Granule exo inh: lytic granule exocytosis inhibition; AID 651702; TALL-104 LAMP-1 surface exposure, flow cytometry; cells stimulated with thapsigargin and PMA; hit rate 0.66% among 360,000; inhibition, % at 10 µM;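 active = inhibition above about 55%, limit read from the data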
Large screens that a line does not name were inactive. The list is not random: actives were taken first. Their share in the collection is about 2%.

O=C(NCc1ccccc1)C(=O)NCC1OCCN1C(=O)c1ccc(Cl)cc1 (configuration not stated)	none
Cc1cc(N/N=C/c2ccc(O)c(C)c2O)nc(-c2ccccc2O)n1	Granule exo inh 80
COC1(OC)C=CC(=O)C=C1NC(=O)c1ccccc1OC(C)=O	ABHD5-PLIN5 inh 23 (no result: TLR4-MyD88 BLA)
O=C(O)c1c2c(nc3ccccc13)CCCCC2	none
CCN1CCN(CCNC(=O)c2ccc(/C=C3\Sc4ccccc4N(Cc4ccccc4F)C3=O)cc2)CC1	B2AR ag 55, Granule exo inh 72
O=C(O)c1ccc(N/N=C/c2cc3cc4c(cc3nc2Cl)OCCO4)cc1	B2AR ag 45 (no result: TLR4-MyD88 BLA)
COc1cc(OC)c2c(-c3ccccc3)cc(=O)oc2c1C(CCN1CCCC1)c1ccc2c(c1)OCO2 (configuration not stated)	ABHD5-PLIN5 inh 22 (no result: TLR4-MyD88 BLA)
O=C(COc1ccc([N+](=O)[O-])cc1)Nc1ccc(N2CCN(C(=O)c3ccco3)CC2)cc1	none (no result: TLR4-MyD88 BLA)
C[n+]1c2n(c3ccccc31)N=C(c1cc(C(C)(C)C)c(O)c(C(C)(C)C)c1)CS2	Granule exo inh 58
Cc1cc(=O)oc2c(C)c(OC(C)C(=O)Nc3ccc(N4CCC(C)CC4)cc3)ccc12 (configuration not stated)	B2AR ag 83 (no result: TLR4-MyD88 BLA)
COc1ccc2c(c1)OC[C@H]1[C@H]2N2C(=O)c3cc(OC)c(OC)cc3NC(=O)[C@@]2(C)[C@H]1c1ccccc1	none (no result: TLR4-MyD88 BLA)
COc1ccc(C(=O)CCN2CCCCCC2)cc1	none
O=C(/C=C/[C@H]1O[C@@H](n2cnc3c(NC(=O)c4ccccc4)ncnc32)[C@H](O)[C@@H]1O)NCC1CCCCC1	none (no result: TLR9-MyD88 inh, B2AR ag, TLR4-MyD88 BLA)
O=C1C(Nc2ccccc2)=C/C(=N/S(=O)(=O)c2cccs2)c2ccccc21	B2AR ag 49, Granule exo inh 75
N#CC1=C(S)N=C(N)C(c2nc(-c3ccccc3)cs2)C12CCCC2 (configuration not stated)	Granule exo inh 70
Cc1cc(C)c(CN2CCC(CO)(CCOc3ccccc3)CC2)cc1C	none
CCOc1cc(/C=N\Nc2ncc(F)c(N3CCOCC3)n2)ccc1Oc1nc(Cl)ncc1F	Granule exo inh 83 (no result: TLR4-MyD88 BLA)
O=C(c1[nH]c(C(F)(F)F)nc1-c1ccccc1)N1CCN(C(=O)C2CCCO2)CC1 (configuration not stated)	none (no result: TLR9-MyD88 inh, B2AR ag, TLR4-MyD88 BLA)
O=C(CN1C(=O)c2ccccc2S1(=O)=O)NCCSC1CCCCC1	none
CN1CCN(CCCNC(=O)c2ccc(/C=C3/Sc4ccccc4N(Cc4cccc(Cl)c4)C3=O)cc2)CC1	Granule exo inh 75
CSc1ncc(Cl)c(C(=O)Nc2ccc(NC(C)=O)cc2)n1	none
Cc1noc(C)c1S(=O)(=O)N(C)C[C@H]1Oc2c(NC(=O)Nc3ccc(C(F)(F)F)cc3)cccc2C(=O)N([C@H](C)CO)C[C@@H]1C	none (no result: TLR4-MyD88 BLA)
Cc1ccc(NC(=S)Nc2ccc3nc(-c4ccccn4)c(-c4ccccn4)nc3c2)cc1C	NOD2 RIPK2 PPI 32
COc1ccc2sc(N(CCCN(C)C)C(=O)c3ccc(S(=O)(=O)N4CCCc5ccccc54)cc3)nc2c1	B2AR ag 53 (no result: TLR4-MyD88 BLA)
CCOC(=O)N1CCN(CC(O)COc2ccccc2C(C)C)CC1 (configuration not stated)	none
NS(=O)(=O)c1ccc(CCNC(=O)COC(=O)CCc2c[nH]c3ccccc23)cc1	none (no result: TLR4-MyD88 BLA)
O=C(Cn1ccc2ccccc2c1=O)N1CCN(c2cccc(Cl)c2)CC1	ABHD5-PLIN5 inh 22
Cc1c(C)c2ccc(OCC(=O)Nc3ccc(N4CCC(C)CC4)cc3)cc2oc1=O	none (no result: TLR4-MyD88 BLA)
O=C1c2ccccc2C(c2nc3ccccc3[nH]2)N1c1ccccn1 (configuration not stated)	none (no result: TLR9-MyD88 inh, B2AR ag, TLR4-MyD88 BLA)
O=C(Nc1ccc(F)cc1)C(c1cccc(F)c1)N1CCN(c2ccncc2)CC1 (configuration not stated)	none (no result: TLR9-MyD88 inh, B2AR ag, TLR4-MyD88 BLA)
O=C(NCCc1ccc(Cl)cc1)C1CCN(S(=O)(=O)N2CCCC2)CC1	none
CC1(C(=O)NS(=O)(=O)c2ccc(Cl)cc2)CCN1C(=O)Cc1ccccc1Cl (configuration not stated)	none (no result: TLR9-MyD88 inh, B2AR ag, TLR4-MyD88 BLA)
O=C(O)c1cccc(S(=O)(=O)Nc2ccc3[nH]c(=O)[nH]c3c2)c1	none (no result: TLR4-MyD88 BLA)
O=C(N/N=C/c1ccc(OC(=O)c2ccc3c(c2)OCO3)cc1)c1cncc(Br)c1	B2AR ag 52
Cc1cccc(/C=C2/Sc3ccc(C(=O)NCCCN4CCOCC4)cc3NC2=O)c1	Granule exo inh 60 (no result: TLR4-MyD88 BLA)
CCOP(=O)(OCC)/C(=N/OC(=O)c1ccc(OC)cc1)C(N)=O	Granule exo inh 70 (no result: TLR4-MyD88 BLA)
O=c1c2c3c(sc2ncn1/N=C/c1ccc([N+](=O)[O-])o1)CCCC3	Granule exo inh 83
c1ccc(NC2=NCCCCS2)cc1	none
O=C(NCCN1CCOCC1)c1ccc(F)cc1	none
Cc1cc2ccccn2c1C(C[N+](=O)[O-])c1ccc(N(C)C)cc1 (configuration not stated)	ABHD5-PLIN5 inh 23
O=C(Nc1cc(C(F)(F)F)ccc1N1CCCCC1)C1=COCCO1	none (no result: B2AR ag, TLR4-MyD88 BLA)
COc1ccccc1-c1ccc(/C=C2/C=C(C)OC2=O)o1	ABHD5-PLIN5 inh 23
Cc1cc(=O)oc2c(N)nccc12	ABHD5-PLIN5 inh 22 (no result: TLR9-MyD88 inh, B2AR ag, TLR4-MyD88 BLA)
Cc1c(NC(=O)C(Sc2ccccc2)c2ccccc2)cccc1[N+](=O)[O-] (configuration not stated)	Granule exo inh 59
O=C1N/C(=C\c2ccc(O)cc2)C(=O)c2ccccc21	ABHD5-PLIN5 inh 34
CC(=O)Oc1ccccc1C(=O)Nc1ccccc1	none (no result: TLR4-MyD88 BLA)
COCCCn1cc(CN2CC(N3CCSCC3)CS2(=O)=O)nn1 (configuration not stated)	none (no result: TLR9-MyD88 inh, B2AR ag, TLR4-MyD88 BLA)
C=CCNC(=O)c1onc(CS(=O)(=O)c2cc(C)cc(C)c2)c1C(=O)NCC=C	none (no result: TLR4-MyD88 BLA)
N#C/C(=C\Nc1ccccc1O)c1nc2ccccc2o1	Granule exo inh 86
CCN(CC)CCN(C(=O)c1ccc2c(c1)CCCC2)c1nc2cc(OC)c(OC)cc2s1	Granule exo inh 56 (no result: TLR4-MyD88 BLA)
COc1cccc(S(=O)(=O)N(C)C[C@H]2OCc3cnnn3CCCC(=O)N([C@@H](C)CO)C[C@@H]2C)c1	none (no result: B2AR ag, TLR4-MyD88 BLA)
COc1cc2c(cc1OC)C(=O)N1[C@H]3c4ccccc4OC[C@@H]3[C@H](c3ccccc3)[C@]1(C)C(=O)N2	Granule exo inh 65 (no result: TLR4-MyD88 BLA)
CCOC(=O)C1CCN(c2nc3c(C)cccn3c(=O)c2/C=C(\C#N)S(=O)(=O)c2ccccc2)CC1	Granule exo inh 84 (no result: TLR4-MyD88 BLA)
O=C(/C=C/c1ccccc1)CCN1CCCCC1	B2AR ag 44, ABHD5-PLIN5 inh 23 (no result: TLR4-MyD88 BLA)
CCOc1cc(/C=N/N=C(N)N)ccc1OCc1ccc(Cl)cc1	B2AR ag 46
Cc1ccc(-c2cc(C(=O)N/N=C/c3ccccc3O)n[nH]2)o1	none (no result: TLR4-MyD88 BLA)
CCOC(=O)c1c(C)n(-c2ccc(C)cc2)c2ccc(OCC(O)CN3CCN(C)CC3)cc12 (configuration not stated)	ABHD5-PLIN5 inh 22
COc1cccc(CN(C)C(=O)C2CCCN(C(=O)c3ccc(Cl)cc3)C2)c1 (configuration not stated)	none (no result: B2AR ag, TLR4-MyD88 BLA)
O=C/C=C/c1c(-c2ccccc2)cc2oc3ccccc3cc1-2	B2AR ag 64 (no result: TLR4-MyD88 BLA)

High-throughput results (PubChem BioAssay)
